Results published in PubChem BioAssay AID1159580 (chemical genetic matrix, 2015).
“And” between values parts separate entries of the source, which are not always exact repeats. Identical values can stand only once. Among all 5,500 compounds or so, about 2,000 (36%) were called active. Another 18% or so got no clear call; they are omitted. Rule as the data show it: active = normalized growth mostly below about 0.91 (no sharp cut-off); inconclusive = no clear call, values can overlap the other calls; inactive = mostly above about 0.92. This is one part of the list.

Test: chemical genetic growth profiling, strain panel (AID 1159580);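 also: tested at 20 µM; growth read once vehicle control cultures reached saturation at 30 °C; 1 = growth at the plate median or of vehicle wells; lower values mean less growth of the strain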
Conditions: S. cerevisiae deletion strains, growth OD

Measured: normalized growth

CC(C)=CCC1=C(O)c2ccccc2C(=O)C1=O
active: locus YAL021C, strain ccr4, hits give low values 0.748 | locus YAL026C, strain drs2, hits give low values 0.472 | locus YAL030W, strain snc1, hits give low values 0.799 | locus YBL061C, strain skt5, hits give low values 0.774 | locus YBR009C, strain hhf1, hits give low values 0.804 | locus YBR023C, strain chs3, hits give low values 0.749 | locus YBR171W, strain sec66, hits give low values 0.707 | locus YBR231C, strain swc5, hits give low values 0.718 | locus YBR279W, strain paf1, hits give low values 0.76 | locus YCL011C, strain gbp2, hits give low values 0.795 | locus YCL016C, strain dcc1, hits give low values 0.762 | locus YCL029C, strain bik1, hits give low values 0.899 | locus YCL069W, strain vba3, hits give low values 0.675 | locus YCR088W, strain abp1, hits give low values 0.799 | locus YDL005C, strain med2, hits give low values 0.759 | locus YDL040C, strain nat1, hits give low values 0.843 | locus YDL185W, strain tfp1, hits give low values 0.86 | locus YDL192W, strain arf1, hits give low values 0.896 | locus YDR001C, strain nth1, hits give low values 0.816 | locus YDR069C, strain doa4, hits give low values 0.719 | locus YDR137W, strain rgp1, hits give low values 0.328 | locus YDR159W, strain sac3, hits give low values 0.549 | locus YDR297W, strain sur2, hits give low values 0.832 | locus YDR318W, strain mcm21, hits give low values 0.902 | locus YDR334W, strain swr1, hits give low values 0.795 | locus YDR335W, strain msn5, hits give low values 0.514 | locus YDR388W, hits give low values 0.928 | locus YDR392W, strain spt3, hits give low values 0.703 | locus YEL003W, strain gim4, hits give low values 0.788 | locus YEL037C, strain rad23, hits give low values 0.825 | locus YEL061C, strain CIN8 (second series), hits give low values 0.799 | locus YER015W, strain faa2, hits give low values 0.648 | locus YER016W, strain bim1, hits give low values 0.635 | locus YER111C, strain swi4, hits give low values 0.564 | locus YER155C, strain BEM2 (second series), hits give low values 0.792 | locus YFR010W, strain ubp6, hits give low values 0.752 | locus YGL078C, strain dbp3, hits give low values 0.914 | locus YGL086W, strain mad1, hits give low values 0.879 | locus YGL167C, strain pmr1, hits give low values 0.0913 | locus YGL173C, strain kem1, hits give low values 0.745 | locus YGL227W, strain vid30, hits give low values 0.767 | locus YGL253W, strain hxk2, hits give low values 0.592 | locus YHR027C, strain rpn1, hits give low values 0.537 | locus YHR142W, strain chs7, hits give low values 0.421 | locus YIL125W, strain kgd1, hits give low values 0.93 | locus YJL092W, strain hpr5, hits give low values 0.793 | locus YJL095W, strain BCK1 (second series), hits give low values 0.675 | locus YJL115W, strain asf1, hits give low values 0.861 | locus YJL129C, strain trk1, hits give low values 0.554 | locus YJL154C, strain vps35, hits give low values 0.815 | locus YJL164C, strain tpk1, hits give low values 0.775 | locus YJL166W, strain qcr8, hits give low values 0.714 | locus YJL187C, strain SWE1, hits give low values 0.789
inactive: locus YAL013W, strain DEP1, hits give low values 0.949 | locus YBR021W, strain FUR4, hits give low values 1.05 | locus YBR229C, strain ROT2, hits give low values 0.963 | locus YDL035C, strain GPR1, hits give low values 0.97 | locus YDL074C, strain BRE1, hits give low values 0.994 | locus YDL101C, strain DUN1, hits give low values 0.951 | locus YDL134C, strain PPH21, hits give low values 0.958 | locus YDR101C, strain arx1, hits give low values 0.941 | locus YDR150W, strain NUM1, hits give low values 0.934 | locus YDR162C, strain NBP2, hits give low values 0.872 | locus YDR195W, strain ref2 0.976 | locus YDR502C, strain sam2, hits give low values 0.968 | locus YEL061C, strain CIN8, hits give low values 0.932 | locus YER110C, hits give low values 0.96 | locus YER155C, strain BEM2, hits give low values 0.962 | locus YER167W, strain BCK2, hits give low values 0.956 | locus YGL240W, strain doc1, hits give low values 0.924 | locus YGL248W, strain PDE1, hits give low values 0.964 | locus YGR078C, strain PAC10, hits give low values 0.986 | locus YGR135W, strain pre9, hits give low values 0.953 | locus YGR229C, strain SMI1, hits give low values 0.992 | locus YGR252W, strain gcn5, hits give low values 1 | locus YHR013C, strain ard1, hits give low values 0.904 | locus YHR030C, strain SLT2, hits give low values 0.936 and 0.964 | locus YHR079C, strain IRE1 (second series), hits give low values 0.941 | locus YHR079C, strain IRE1, hits give low values 0.961 | locus YHR094C, strain hxt1, hits give low values 0.96 | locus YHR129C, strain ARP1, hits give low values 0.952 | locus YHR200W, strain rpn10, hits give low values 0.932 | locus YIL066C, strain RNR3, hits give low values 0.965 | locus YIL073C, strain SPO22, hits give low values 0.824 | locus YIR030C, strain dcg1, hits give low values 0.945 | locus YJL095W, strain BCK1, hits give low values 0.944 and 0.936 | locus YJL134W, strain LCB3, hits give low values 0.95 | locus YJL168C, strain set2, hits give low values 0.95 | locus YJL187C, strain SWE1 (second series), hits give low values 0.957 | locus YJR043C, strain POL32, hits give low values 1.04 | locus YJR066W, strain TOR1, hits give low values 0.875
